The list is not random: actives were taken first. Their share in the collection is about 10%.
GLS inh – qHTS for Inhibitors of Glutaminase (GLS); Glutaminase kidney isoform, mitochondrial (Homo sapiens), O94925; GLS enzymatic activity, qHTS titration; Potency, µM (highest dose often 45.5 µM), actives largely listed as inhibitors; 410,000 tested, 0.21% active; AID 624170, 2012
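hKGA in 45 mM KH2PO4 (pH 8.2), 0.02% Tween-20 with compound, then 1mM L-Glutamine (stock as added) plus glutamate oxidase/HRP/Amplex red coupling mix. Fluorescence read initially and after 30 min at RT; signal change reflects glutamate formation.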
JMJD2A Tudor inh – qHTS Assay for Inhibitors of JMJD2A-Tudor Domain. Lysine-specific demethylase 4A (Homo sapiens), O75164. AlphaScreen JMJD2A-Tudor / H3K4me3 peptide binding. Potency, µM (doses to about 114 µM), actives largely listed as inhibitors. 390,000 tested, 4.4% active; note: nearly all actives have a fitted effect of over 50% in size
BAZ2B inh – qHTS Assay for Inhibitors of BAZ2B; AlphaScreen BAZ2B-H3K14Ac peptide displacement; Potency, µM (series often up to 114 µM), actives largely listed as inhibitors; 360,000 tested, 4.4% active; AID 504333, 2011; note: nearly all actives have a fitted effect of over 60% in size
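BAZ2B (50 nM) with biotin-H3(5-23)K14Ac peptide (50 nM) in PBS pH 7.4, 0.01% Tween-20, preformed 30 min, then compound 30 min at room temperature; top concentration 110uM. AlphaScreen streptavidin donor/nickel chelate acceptor beads (10 ug/mL final), 20 min dark, signal read.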
HP1b chromo inh – HTS for Inhibitors of HP1-beta Chromodomain Interactions with Methylated Histone Tails; AlphaScreen HP1-beta / biotin-H3K9me3 peptide binding; Chromobox protein homolog 1 (Homo sapiens), P83916; Potency, µM (series often up to 114 µM), most hits filed as inhibitors; 390,000 tested, 0.56% active; note: nearly all actives have a fitted effect of over 70% in size
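Compound inhibition of the preformed complex between 50 nM HP1-beta and 50 nM biotinylated H3K9me3 peptide was read by AlphaScreen. Buffer was PBS pH 7.4 with 0.01% Tween-20. Incubations ran 30 min at room temperature, with 10 ug/mL donor/acceptor beads.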
G9a block – qHTS Assay for Inhibitors of Histone Lysine Methyltransferase G9a; Potency, µM (top dose mostly 102 µM), actives largely listed as inhibitors; G9a H3K9 monomethylation, AlphaScreen, 2 h; 350,000 tested, 8.8% active; note: nearly all actives have a fitted effect of over 75% in size
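Using a bead-based AlphaScreen, monomethylated H3K9 product from 2 h room-temperature reactions (G9a 20 nM, peptide 500 nM, SAM 20 uM) was detected with 0.5 ug/mL rabbit anti-H3K9me1 antibody.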
L3MBTL1 inh – qHTS Assay for the Inhibitors of L3MBTL1; AlphaScreen L3MBTL1–H3K9me1 peptide binding; Lethal(3)malignant brain tumor-like protein 1 (Homo sapiens), Q9Y468; Potency, µM (highest dose often 57.1 µM), usual class: inhibitors; AID 485360, 2010; 230,000 tested, 0.66% active; note: nearly all actives have a fitted effect of over 60% in size
Target sequence (Q9Y468 whole entry, looked up): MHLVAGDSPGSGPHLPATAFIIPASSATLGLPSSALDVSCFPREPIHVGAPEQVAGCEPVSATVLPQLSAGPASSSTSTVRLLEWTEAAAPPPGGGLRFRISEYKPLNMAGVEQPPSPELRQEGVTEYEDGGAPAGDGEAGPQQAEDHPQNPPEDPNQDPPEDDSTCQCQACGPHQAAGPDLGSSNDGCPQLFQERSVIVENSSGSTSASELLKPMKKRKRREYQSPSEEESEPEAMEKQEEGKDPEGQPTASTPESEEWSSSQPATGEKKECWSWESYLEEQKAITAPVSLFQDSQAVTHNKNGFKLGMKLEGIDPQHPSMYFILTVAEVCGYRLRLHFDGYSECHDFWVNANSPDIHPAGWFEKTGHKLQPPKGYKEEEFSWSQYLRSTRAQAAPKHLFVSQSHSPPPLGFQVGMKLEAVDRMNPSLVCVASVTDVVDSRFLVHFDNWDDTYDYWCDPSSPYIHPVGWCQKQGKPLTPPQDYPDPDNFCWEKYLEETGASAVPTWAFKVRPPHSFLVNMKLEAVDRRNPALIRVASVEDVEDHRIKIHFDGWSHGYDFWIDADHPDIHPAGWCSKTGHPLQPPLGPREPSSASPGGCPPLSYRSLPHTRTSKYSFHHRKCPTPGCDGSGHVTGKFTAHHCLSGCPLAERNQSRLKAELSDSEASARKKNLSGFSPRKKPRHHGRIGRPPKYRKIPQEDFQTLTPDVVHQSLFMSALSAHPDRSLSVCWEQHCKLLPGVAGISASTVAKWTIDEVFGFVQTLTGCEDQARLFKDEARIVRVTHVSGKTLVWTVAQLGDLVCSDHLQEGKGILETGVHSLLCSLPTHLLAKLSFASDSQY
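L3MBTL1 (50 nM) pre-complexed 30 min with biotinylated H3(1-15)K9me1 peptide (75 nM), then compounds added for 30 min at room temperature; AlphaScreen streptavidin donor/nickel chelate acceptor beads (10 ug/mL final) read after 30 min dark incubation.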
A number is an active result; . = inactive; ? = inconclusive; / = no result given; [ ] = another dose, or the depositor's remark. Calls come from the whole dose curve; as a rule, active = well fitted curve in the direction sought with a large enough effect; inconclusive = small, poorly fitted or top-dose-only effect, or another doubt; inactive = no such curve, though single readings can be large; an effect the other way counts as inactive or inconclusive.

SMILES | GLS inh | JMJD2A Tudor inh | BAZ2B inh | HP1b chromo inh | G9a block | L3MBTL1 inh
Cc1nn(-c2ncc(C(F)(F)F)cc2Cl)c(=O)n1-c1ccc(F)cc1 | . | 50.1µM | . | . | . | .
O=C(NNS(=O)(=O)c1ccc([N+](=O)[O-])cc1)c1ccncc1 | . | . | . | . | 40µM | /
Cc1cc(C)nc(-n2nc(C)c(Sc3ccc(F)cc3)c2N)n1 | . | ? | . | . | 50µM | .
Cc1nc2scc(C)n2c(=O)c1S(=O)(=O)NC(C)c1ccccc1 (stereo not given) | . | 25.1µM | . | . | . | /
COc1ccc(N2C(=O)CSC23C(=O)N(CC(=O)NC2CCCCC2)c2ccccc23)cc1 (stereo not given) | . | . | . | . | . | /
COc1cccc(/C=C2\C(=O)C(=O)c3ccccc32)c1 | . | ? | ? | . | 50µM | /
COc1ccc(C(=O)NC2(C(F)(F)F)C(=O)NC(C)=C2C#N)cc1 (stereo not given) | . | . | . | . | . | /
Cc1ccc(NC(=O)c2cc(S(=O)(=O)NC3CCCCCC3)ccc2F)cc1F | . | . | . | . | . | /
NS(=O)(=O)c1ccc(NC(=S)NC(=O)c2ccc(Br)o2)cc1 | . | .[11.4 µM] | . | . | ? | .
CC(C)(C)c1ccc(-c2noc(CCC(=O)Nc3cccc(Cl)c3)n2)cc1 | . | . | . | . | ? | /
COc1ccc(N2CCN(CC(=O)Nc3nc(C)cs3)CC2)cc1 | . | 5.6µM | 11µM | 40µM | 3.5µM | .
COc1cccc(Cn2c(=O)n(-c3ccc(C)c(F)c3)c(=O)c3sc4ccccc4c32)c1 | . | . | . | . | . | /
CC1CCCCC1NC(=O)c1ccc(CSc2nc3ccncc3[nH]2)cc1 (stereo not given) | . | . | . | . | ? | .
Cc1ccc(NS(=O)(=O)c2cccc3nsnc23)cc1 | . | . | . | . | ? | .
CCOc1ccc(C2/C(=C(/O)c3ccc(S(=O)(=O)N4CCCCC4)cc3)C(=O)C(=O)N2CCCOC)cc1OC (stereo not given) | . | . | . | . | 79µM | /
C[n+]1ccccc1/C=C/c1ccc(C#N)cc1 | . | 22.4µM | 44.7µM | ? | .[0.501 µM] | .[2.29 µM]
CCn1c(=N)c(C(=O)NCc2ccccc2)cc2c(=O)n3cc(C)ccc3nc21 | . | . | . | . | . | /
C=CCNC(=O)c1ccccc1NC(=O)c1ccccc1N(C)S(C)(=O)=O | . | . | . | . | 50.1µM | .
O=C(O)c1ccc(NNC(=S)Nc2cc(C(F)(F)F)ccc2Cl)cc1 | . | . | ? | . | 35µM | /
Cc1ccnc(NCc2ccccc2O)c1 | . | . | . | . | .[0.501 µM] | .[2.29 µM]
CCCCC(CC)CNC(=O)CCCCCn1c(=O)[nH]c2ccsc2c1=O (stereo not given) | . | . | . | . | . | /
Cc1cccc(N2C(=O)CC(Sc3nnc(C)s3)C2=O)c1 (stereo not given) | . | . | . | . | 10µM | .
CN1CN(C)c2cccc3cccc1c23 | . | . | ? | ? | 1.4µM | .
COc1ccc(CN(CCN(C)C)Cc2ccccc2)c(OC)c1 | . | 2.5µM | 79µM | . | 8.9µM | .
CCc1ccc(NCc2cc3cc4c(cc3n(CC(=O)Nc3ccc(C)cc3)c2=O)OCO4)cc1 | ? | . | ? | . | ? | /
SMILES | GLS inh | JMJD2A Tudor inh | BAZ2B inh | HP1b chromo inh | G9a block | L3MBTL1 inh
O=C(/C=C/c1cccc(O)c1)c1cccnc1 | . | . | . | . | ? | /
N#CC1(NC(=O)COc2ccccc2[N+](=O)[O-])CCCCC1 | . | 20µM | . | ? | 18µM | .
Cc1ccc(-n2c(O)c(C=NCc3ccccn3)c3ccccc3c2=O)cc1 | . | . | 56µM | . | . | .
Cc1ccc(C)c(S(=O)(=O)Nc2ccc(O)c3ccccc23)c1 | . | 50µM | 50µM | 16µM | 28µM | .
CCOc1cc2[nH]c(=S)n(CC3CCCO3)c(=O)c2cc1OCC (stereo not given) | . | ? | . | . | ? | .
CCc1cccc(NC(=O)CN2C(=O)COc3ccc(S(=O)(=O)Nc4ccccc4)cc32)c1 | . | . | . | . | . | /
Cc1ccccc1-c1nc(CN2CCN(C(=O)c3ccco3)CC2)c(C)o1 | . | . | . | . | 50µM | /
COc1ccc(-c2noc(CN3CCCC(OCc4ccccn4)C3)n2)cc1 (stereo not given) | . | . | . | . | 50µM | .
CCCCC(CC)Cn1c(Oc2ccccc2)nc2c1c(=O)n(C)c(=O)n2C (stereo not given) | . | . | / | . | ? | /
Cc1cccc(NC(c2cccc(Cl)c2)c2ccc3cccnc3c2O)n1 (stereo not given) | . | 16µM | 10µM | . | . | /
Cn1c(-c2sc3cc(C(F)(F)F)cnc3c2-c2cccs2)n[nH]c1=S | . | . | . | . | 3.98µM | .
Cc1cccn2c(=O)c3cc(C(N)=S)c(=N)n(CCCOC(C)C)c3nc12 | ? | ? | . | . | ? | .
COc1ccccc1OCC(=O)NCCCn1ccnc1 | . | . | 79µM | . | . | ?
CCOc1ccc(N=c2scc(-c3ccccc3)n2CCO)cc1 | . | ? | 8.9µM | ? | 16µM | /
Cn1cccc1/C=C1\SC(=S)N(NC(=O)c2ccccc2)C1=O | . | ? | 40µM | ? | ? | .
COc1ccc(N2CCN(C(=O)Cn3cnc4sc(C)c(S(=O)(=O)N5CCCCC5)c4c3=O)CC2)cc1 | . | . | . | . | ? | /
Cc1ccc2nc3c(c(N)c2c1)CCN3C | . | 25µM | 79µM | 35µM | 8.9µM | /
COc1ccc(C)cc1NC(=O)C(c1ccccc1)N1CCN(CC(=O)N2CCOCC2)CC1 (stereo not given) | . | . | . | . | 45µM | .
COc1ccc(N2CC(C(=O)Nc3nnc(SCC(=O)Nc4ccc(NC(C)=O)cc4)s3)CC2=O)cc1 (stereo not given) | . | / | / | / | / | /
Cn1c2ccccc2c2nnc(NN)nc21 | ? | . | ? | . | / | .
COc1ccc(CCNC(=O)CSCc2nc(-c3ccc(OC)c(OC)c3)oc2C)cc1OC | . | . | ? | . | . | /
O=C1CC(N2CCN(Cc3ccc4c(c3)OCO4)CC2)C(=O)N1c1cccc(Cl)c1 (stereo not given) | . | . | . | . | . | /
CC(C)n1cnc2c(=S)nc[nH]c21 | . | ? | 50.1µM | . | 0.794µM | .
COc1ccc(F)cc1S(=O)(=O)Nc1cc2c3c(c1)CCN3C(=O)CC2 | . | . | . | . | 45µM | .
CC(C)CCC(O)(CCC(C)C)C(=O)NNc1ccccc1 | . | . | . | . | 50.1µM | .
COc1ccc(C(=O)N2CCN(Cc3cn[nH]c3-c3ccc(OC)cc3F)CC2)cc1 | . | . | . | . | . | .
COc1cccc(C=Nc2cccnc2)c1O | / | / | . | / | ? | .
